Test results published in PubChem BioAssay AID434973 (Sanford-Burnham Center for Chemical Genomics, 2010).
The campaign covered roughly 330,000 compounds. About 4,900 (1.5%) were called active.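 Rule for the calls: active = inhibition above about 50% at the single test dose (limit read from the data); inactive = the rest.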 The full list was thinned out, with actives kept by preference.

The compounds below were run against Sentrin-specific protease 7 (Homo sapiens) (UniProt Q9BQF6) (assay: blockers of human SENP7 peptidase activity – biochemical, luminescence, uHTS, primary screen (AID 434973;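 note: plate controls were DMSO with enzyme for no effect and no enzyme buffer wells for full effect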)). Details: recombinant SENP7, Z-RLRGG-aminoluciferin luminescence, 40 min; at 5 µM; active compounds read high.
For `O=C(COc1cccc(Cl)c1)NCc1ccccc1`, the inhibition was -0.414% (inactive).
For `CCOC(=O)N1CCN(C(=O)COc2ccc3oc4c(c3c2)CCCC4)CC1`, the inhibition was -3.39% (inactive).
In the case of `COC(=O)c1ccc(COc2ccc(C#N)cc2)o1`, the inhibition is reported as 0.574% (inactive).
`O=C(COC(=O)c1ccco1)NCc1ccc(Cl)cc1` was tested, and the inhibition was -0.452% (inactive).
In the case of `O=c1c(-c2ccccc2)cnc2n1CCS2`, the inhibition is reported as 4.7% (inactive).
With `COc1cc(/C=N/Nc2nc3ccccc3s2)ccc1O` the inhibition was 81.9% (active).
For `COc1ccc(NS(=O)(=O)c2cc(C(=O)Nc3ccccc3C(=O)O)ccc2C)cc1`, the inhibition was 9.65% (inactive).
In the case of `COCCNc1cc(-c2ccccc2)nc2cc(-c3cccc(F)c3)nn12`, the inhibition is reported as -7.71% (inactive).
`COC(=O)C1(C)NC(c2ccccc2OC)C2C(=O)N(c3ccccc3)C(=O)C21` (centres undefined) was tested, and the inhibition was -1.56% (inactive).
For `C/C(=N\NC(=O)c1ccccc1F)c1ccccn1`, the inhibition was 64.2% (active).
`COc1ccc(C(=O)Nc2nc(-c3ccc(OC)cc3)c(-c3ccc([N+](=O)[O-])cc3)s2)cc1` was tested, and the inhibition was -0.702% (inactive).
`O=C(N/N=C/c1ccc(Cl)c(Cl)c1)c1ccc2nc[nH]c2c1` was tested, and the inhibition was -0.0621% (inactive).
With `Cc1csc(SCC(=O)Nc2sccc2C#N)n1` the inhibition was 94% (active).
In the case of `CCC(=O)NC(Nc1cc(C)ccn1)(C(F)(F)F)C(F)(F)F`, the inhibition is reported as 98.5% (active).
With `CCN(CC(=O)NCC(=O)Nc1cccc(C)c1C)Cc1ccccc1` the inhibition was 1.52% (inactive).
In the case of `Cn1nc(-c2ccccc2)c(-c2nc(-c3ccc(Cl)cc3)no2)c1Cl`, the inhibition is reported as 1.67% (inactive).
In the case of `CC(NCc1ccccc1OC1CCCC1)c1ccccc1` (centres undefined), the inhibition is reported as 8.44% (inactive).
`O=C(Nc1ccc(Cl)cn1)c1ccc2c(c1)OCCO2` was tested, and the inhibition was 82.6% (active).
`CCCC(CNC(=O)COC(=O)C1=NNC(=O)CC1)c1ccc(Cl)cc1Cl` (centres undefined) was tested, and the inhibition was -4.17% (inactive).
In the case of `COc1ccc2oc(-c3cccc(NC(=O)CSc4ccc(Cl)cc4)c3)nc2c1`, the inhibition is reported as -4.24% (inactive).
`Cc1cnc(NC(=O)c2ccccn2)s1` was tested, and the inhibition was 82.8% (active).
`CS(=O)(=O)N1CCN(C(=O)CSc2ccccc2)CC1` was tested, and the inhibition was -0.93% (inactive).
For `Cc1cc(N=Nc2ccc3ccccc3c2)ccc1O`, the inhibition was 97.5% (active).
With `COCOc1cc(O)c(C(=O)/C=C/c2ccc(OCOC)c(OCOC)c2)c(OCOC)c1` the inhibition was 6.61% (inactive).
With `Cc1ccc(C2(C)NC(=O)N(CC(=O)Nc3ccccc3C(=O)N3CCCCC3)C2=O)cc1` (centres undefined) the inhibition was 12.4% (inactive).
`Cc1ccccc1CSc1nnc(CCCCCNC(=O)OC(C)(C)C)o1` was tested, and the inhibition was 8.18% (inactive).
`O=[N+]([O-])c1ccc(N/N=C2/CCCCC2c2ccccn2)c([N+](=O)[O-])c1` (centres undefined) was tested, and the inhibition was -1.83% (inactive).
`O=S(=O)(c1ccc(F)cc1)N1CCN(C(=S)NCc2ccco2)CC1` was tested, and the inhibition was -0.183% (inactive).
In the case of `CCOc1ccc(S(=O)(=O)Nc2nc3cc(OC)ccc3s2)cc1`, the inhibition is reported as 6.2% (inactive).
`O=C(COC(=O)c1ccc(Br)o1)NC12CC3CC(CC(C3)C1)C2` was tested, and the inhibition was 7.39% (inactive).
`CC(C)C(=O)NCc1cc(-c2ccc(Cl)cc2)no1` was tested, and the inhibition was 5.4% (inactive).
For `CC1CC(c2ccccc2)n2nc(NC(=O)c3cccs3)nc2N1` (centres undefined), the inhibition was -9.29% (inactive).
In the case of `C[N+](C)(C)CCNC(=O)c1c(O)c2c([nH]c1=O)CCCC2`, the inhibition is reported as 4.83% (inactive).
In the case of `COc1ccccc1OCc1ccc(C(=O)NC(C)c2ccccc2)o1` (centres undefined), the inhibition is reported as -1.75% (inactive).
In the case of `CC(=O)c1sc(N/N=C/c2ccc(C(C)C)cc2)nc1C`, the inhibition is reported as 0.0938% (inactive).
For `COc1ccc(C(CCN(Cc2ccc(OC)c(OC)c2)C(=O)CCl)c2ccccc2)cc1` (centres undefined), the inhibition was -4.24% (inactive).
For `CC1(C)CC(=O)C(C=NCCN2CCN(C(=S)Nc3cccc(Cl)c3)CC2)=C(O)C1`, the inhibition was -11.9% (inactive).
In the case of `Cc1ccc(CSc2ccc(S(=O)(=O)N3CCCCC3)cn2)cc1`, the inhibition is reported as 14.9% (inactive).
For `Cc1ccc(/C=N/NC(=O)c2sccc2OCc2ccc(F)cc2)cc1`, the inhibition was -13.6% (inactive).
In the case of `O=C(Nc1nnc(C2CC2)s1)c1cc(Cl)sc1Cl`, the inhibition is reported as 5.7% (inactive).
For `CCCCN(CC)C(=O)c1ccccc1Oc1ccccc1`, the inhibition was 6.13% (inactive).
For `COCCN(CCOC)c1nc(N)c2c(N)nc3c(c2c1C#N)CC(=O)N3Cc1ccc(Cl)cc1`, the inhibition was 58.9% (active).
`CC(C)c1ccc(C2C(C#N)=C(N)Oc3c2oc(CO)cc3=O)cc1` (centres undefined) was tested, and the inhibition was 3.37% (inactive).
In the case of `COc1cccc(-c2nc3cc(C)ccc3o2)c1`, the inhibition is reported as 99.9% (active).
For `COc1ccc(C2CC(=O)C=C(NCC3CCCO3)C2)cc1` (centres undefined), the inhibition was 5.59% (inactive).
For `CS(=O)(=O)n1nc(-c2ccco2)nc1N`, the inhibition was 3.45% (inactive).
In the case of `COc1ccc(-c2csc(NC(=O)COC(=O)Cc3ccc(Cl)cc3Cl)n2)cc1`, the inhibition is reported as 4.91% (inactive).
For `CC1CCc2c(c3ccccc3[nH]c2=O)O1` (centres undefined), the inhibition was 4.43% (inactive).
With `COC(=O)Cc1ccc(OC(=O)C2CCN(S(=O)(=O)c3ccc(OC)c(OC)c3)CC2)cc1` the inhibition was -4.03% (inactive).
In the case of `O=C(COC(=O)c1ccc(O)cc1)Nc1nccs1`, the inhibition is reported as -6.7% (inactive).
`CCCCN(CC(=O)NC(C)(C)C)C(=O)C(=O)Nc1ccc2c(c1)OCCO2` was tested, and the inhibition was -0.161% (inactive).
For `COc1ccc(CCNC(=O)C(=O)NCC2CCNCC2)cc1OC`, the inhibition was 2.84% (inactive).
With `CC(C)(C)NC(=O)c1ccc(Cn2cc(C(F)(F)F)ccc2=O)cc1` the inhibition was -6.25% (inactive).
With `CC(=O)Nc1ccc(S(=O)(=O)Nc2cc(C)cn(Cc3ccc(C)cc3)c2=O)cc1` the inhibition was 2.97% (inactive).
With `S=c1[nH]nc(-c2cc(-c3ccccc3)n[nH]2)n1/N=C/c1c2ccccc2cc2ccccc12` the inhibition was -9.51% (inactive).
`Cc1ccc(Nc2ncnc3c2cnn3C)c(C)c1` was tested, and the inhibition was -0.763% (inactive).
In the case of `CCOc1ccc(C(O)Cc2nc3ccccc3n2C)cc1` (centres undefined), the inhibition is reported as 3.12% (inactive).
With `Cc1nn(-c2ccccc2)c2c1c(C)c(CCC(=O)NCC1CCCO1)c(=O)n2C` (centres undefined) the inhibition was -0.922% (inactive).
For `O=C(CN1C(=O)NC2(CCCC2)C1=O)NCC1CCCO1` (centres undefined), the inhibition was 4.93% (inactive).
In the case of `O=C(CN1C(=O)NC2(CCCC2)C1=O)OCCOc1ccc(F)cc1`, the inhibition is reported as 2.48% (inactive).
With `CCOC(=O)c1cc2cc3ccccc3cc2oc1=O` the inhibition was 7.03% (inactive).
In the case of `O=C(COc1ccc2oc3c(c2c1)CCCC3)Nc1ccccn1`, the inhibition is reported as 89.1% (active).
`O=C1NC(Nc2nc3ccccc3s2)(C(F)(F)F)C(=O)N1C1CCCCC1` (centres undefined) was tested, and the inhibition was 6.04% (inactive).
`COc1cc(NC(=O)c2cc([N+](=O)[O-])ccc2Br)ccc1NC(=O)c1ccco1` was tested, and the inhibition was -5.49% (inactive).
With `COc1cccc(COC(=O)C2CCN(S(=O)(=O)c3ccc(Cl)cc3)CC2)c1OC` the inhibition was 11.2% (inactive).
`COc1cccc(C(=O)NNC(=O)c2cccc(F)c2)c1` was tested, and the inhibition was 3.09% (inactive).
`O=c1[nH]c(CN2CCOCC2)nc2cc(Cl)ccc12` was tested, and the inhibition was 10.2% (inactive).
For `CC(C)C1C2=C(CC(C)(C)CC2=O)ON1c1ccccc1` (centres undefined), the inhibition was 3.53% (inactive).
With `O=C(Nc1nc2ccccc2s1)c1ccc2c(c1)OCO2` the inhibition was 97.1% (active).
`CCCc1nc2oc3c(OCC)ncnc3c2c2c1COC(C)(C)C2` was tested, and the inhibition was -3.93% (inactive).
For `CCOc1cc(/C=C/C(=O)OCC(=O)NCCN2C(=O)CSC2=O)ccc1OCC(C)C`, the inhibition was 4.69% (inactive).
`O=C(Nc1ccc2c(c1)CCC2)c1ccc(Br)s1` was tested, and the inhibition was 69.4% (active).
In the case of `CCC(=O)Nc1ccc(C(=O)Nc2cccc(OC)c2)cc1`, the inhibition is reported as 56.2% (active).
`CCOc1ccc(C(=O)Nc2cccc(SC)c2)cc1` was tested, and the inhibition was 88.7% (active).
`CC(C)(C)n1nc2c(c1NC(=O)c1cc3ccccc3o1)CSC2` was tested, and the inhibition was 6.18% (inactive).
For `O=S(=O)(c1cccc(-c2nnc(SC(F)F)n2-c2ccccc2)c1)N1CCCCC1`, the inhibition was 1.56% (inactive).
For `CCCc1cc(C(=O)Nc2ccc(Cl)cn2)cs1`, the inhibition was 76.6% (active).
For `CCOC(=O)c1sc(NC(=O)c2ccncc2)nc1C`, the inhibition was 91.1% (active).
For `CCC(=O)c1ccc(OCC(O)Cn2nc(C)c(C(C)=O)c2C)cc1` (centres undefined), the inhibition was 0.247% (inactive).
With `O=C(c1ccc(S(=O)(=O)c2ccccc2)cc1)N1CCCCCC1` the inhibition was 3.58% (inactive).
`CC(C)Oc1ccc(C(=O)NCC(=O)Nc2ccc3c(c2)CCC3)cc1` was tested, and the inhibition was 3.44% (inactive).
`CCOc1cc(/C=N/NC(=O)c2cc(-c3ccccc3)nc3ccccc23)ccc1O` was tested, and the inhibition was -1.26% (inactive).
`O=S(=O)(NCCS(=O)(=O)N1CCN(c2ccccc2)CC1)c1ccc(F)cc1` was tested, and the inhibition was 9.28% (inactive).
In the case of `O=C(Nc1cc2ccccc2oc1=O)C1CCCCC1`, the inhibition is reported as 0.223% (inactive).
For `CC[C@]1(C(=O)OC)[C@H]2C(=O)N(C)C(=O)[C@H]2[C@H]2CN(C)C(=NCc3ccccc3)N21`, the inhibition was 0.164% (inactive).
For `O=C(Nc1ccc(S(=O)(=O)N2CCCCC2)cc1)C1CCN(C(=O)c2ccc(F)cc2)CC1`, the inhibition was -13.9% (inactive).
For `Cc1cnc(C(=O)N2CCCC(N3CCN(c4ccccc4F)CC3)C2)cn1` (centres undefined), the inhibition was -6.9% (inactive).
With `COc1cccc(/C=N\Nc2nncc(-c3ccccc3)n2)c1` the inhibition was 24.7% (inactive).
For `C1=C(CCNc2ncnc3c2cnn3-c2ccccc2)CCCC1`, the inhibition was 56.6% (active).
In the case of `CCCC1CC(C)(C(=O)Cn2[nH]c(=O)ccc2=O)OC1=O` (centres undefined), the inhibition is reported as -0.683% (inactive).
`Cc1cc(=O)n2[nH]c(-c3cccc(Cl)c3)cc2n1` was tested, and the inhibition was 1.33% (inactive).
For `CSc1ccc(/C=N/NC(=O)c2cccc(Cl)c2)cc1`, the inhibition was 96% (active).
`COc1ccc(C(=O)Nc2cccc(S(C)(=O)=O)c2)cc1` was tested, and the inhibition was 0.473% (inactive).
`COc1ccc(/C=C2\SC(=S)N(CC(=O)NNC(=O)c3ccncc3)C2=O)cc1` was tested, and the inhibition was 5.57% (inactive).
For `Cc1cccc(NC(=O)c2cc(N3C(=O)CCC3=O)ccc2Cl)n1`, the inhibition was 6.63% (inactive).
In the case of `CC(C)CC(=O)N/C(N)=N/c1nc2ccccc2s1`, the inhibition is reported as 33.4% (inactive).
`CCOc1ccc(N/C=C/C(=O)c2cc(OC)c(OC)c(OC)c2)cc1` was tested, and the inhibition was -14.5% (inactive).
In the case of `COc1cccc(-c2nnc(SCCOc3ccc4c(C)cc(=O)oc4c3)o2)c1`, the inhibition is reported as 7.33% (inactive).
For `Nc1ccc2nn(-c3ccc(Cl)cc3)nc2c1`, the inhibition was 57.3% (active).
